High-throughput results deposited in PubChem BioAssay by National Center for Advancing Translational Sciences (NCATS).
This is one part of a sample in which hits are shown more often than they occur.
IL1B secr inh – inflammasome signaling inhibition, IL-1 beta readout; THP-1 LPS/ATP IL-1B secretion, AlphaLISA, 16 h; stronger effect = lower value; activity change, % at 57.5 µM; 360,000 tested, 4.7% active; AID 743279; in the data active means activity change below about -50%; inconclusive means mostly about -30% to -49%
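THP-1 cells pretreated 1 hr with compounds (up to 57.5 uM final), then stimulated with LPS (250 ng/mL final) plus ATP (1.25 mM final); secreted IL-1B measured by AlphaLISA after 16 hr, decreased signal indicating inhibition.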
HT1080 IDH1KD tx – kills HT-1080 cells with IDH1 knockdown | Potency, µM (doses to about 46.1 µM), hits mostly cytotoxic | 360,000 tested, 2% active | HT-1080 IDH1 knockdown viability, ATP luminescence, 48 h
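CellTiter-Glo luminescence after 48 h compound exposure at 37 degrees C of IDH1-knockdown HT-1080 cells in 5% FBS RPMI. %Activity scaled between DMSO wells and cell-free media wells, with curves fitted and assigned curve classes.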
TDP1 cell CPT – growth inhibition of DT40 Tdp1-/-;hTDP1 cells with camptothecin (screen for TDP1 inhibitors); chicken DT40 Tdp1-/-;hTDP1 cells + 20 nM CPT, ATP luminescence, 48 h; Potency, µM (top dose mostly 46.2 µM), usual class: inhibitors; 420,000 tested, 12% active; further: nearly all actives have a fitted effect of over 55% in size
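Chicken DT40 Tdp1-/- cells stably complemented with human TDP1 were seeded at 400 cells/well in medium containing 20 nM camptothecin, exposed to pin-transferred compounds, and grown at 37 °C for at least 48 hr. Viability was read as ATP luminescence.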
DT40 TDP1 no CPT – qHTS for Inhibitors of human tyrosyl-DNA phosphodiesterase 1 (TDP1): qHTS in cells in absence of CPT. Potency, µM (top dose mostly 46.2 µM), actives largely listed as inhibitors. AID 686978, 2013. DT40 Tdp1-/- hTDP1 cells, no CPT, ATP luminescence, 48 h. 420,000 tested, 15% active; further: nearly all actives have a fitted effect of over 55% in size
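Growth of hTDP1-complemented DT40 Tdp1-knockout cells is measured by ATP luminescence after at least 48 hr compound exposure at 37 °C, with DMSO substituting for the 20 nM CPT used in the parallel screen.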
ALOX12 inh – blocks human arachidonate 12S-lipoxygenase; purified 12hLO, xylenol orange hydroperoxide absorbance; Potency, µM (series often up to 108 µM), usual class: inhibitors; 580,000 tested, 1.1% active; P18054; AID 1671190
Target sequence (P18054 whole entry, looked up): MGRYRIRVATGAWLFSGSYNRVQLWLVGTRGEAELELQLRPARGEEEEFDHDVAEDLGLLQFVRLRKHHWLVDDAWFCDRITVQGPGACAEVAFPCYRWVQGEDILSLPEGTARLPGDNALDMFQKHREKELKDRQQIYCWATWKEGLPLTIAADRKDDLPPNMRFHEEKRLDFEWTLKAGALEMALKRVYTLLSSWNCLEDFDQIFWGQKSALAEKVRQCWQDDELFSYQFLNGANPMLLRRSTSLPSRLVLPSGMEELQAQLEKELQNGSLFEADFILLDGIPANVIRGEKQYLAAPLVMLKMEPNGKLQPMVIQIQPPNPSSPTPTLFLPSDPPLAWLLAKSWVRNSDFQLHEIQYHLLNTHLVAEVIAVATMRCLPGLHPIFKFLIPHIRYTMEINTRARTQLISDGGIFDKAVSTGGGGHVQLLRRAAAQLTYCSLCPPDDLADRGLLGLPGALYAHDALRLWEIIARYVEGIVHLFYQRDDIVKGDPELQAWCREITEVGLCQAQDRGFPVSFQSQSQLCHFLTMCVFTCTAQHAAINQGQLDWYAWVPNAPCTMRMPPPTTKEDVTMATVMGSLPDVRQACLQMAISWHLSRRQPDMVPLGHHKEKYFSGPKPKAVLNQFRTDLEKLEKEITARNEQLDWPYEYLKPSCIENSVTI
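Hydroperoxide product was detected by ferrous iron/xylenol orange as the 573 to 405 nm absorbance ratio. Arachidonic acid at 40 uM (final) was turned over for 30 min at room temperature by 150 nM human 12hLO, pH 7.0 Hepes buffer, after 15 min compound preincubation.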
HT1080-NT tox – kills 2HG-producing HT-1080-NT fibrosarcoma cells | HT-1080-NT fibrosarcoma viability, CellTiter-Glo ATP luminescence, 48 h | Potency, µM (series often up to 46.1 µM), most hits filed as cytotoxic | 360,000 tested, 1.6% active;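 further: NT is the 2HG producing partner of a matched IDH1 knockdown line; nearly all actives have a fitted effect of over 55% in size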
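Viability of the 2HG-overproducing fibrosarcoma line after 48 hours of compound exposure at 37 degrees C was determined by luminescence with CellTiter-Glo, and concentration-effect curves were then fitted and categorized.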
Hits are given with their value; - = inactive; ? = inconclusive; . = no result given; ! = not confirmed by another sample; [ ] = remark or other dose. Unless noted, the call rests on the fitted dose curve; in most records, active means well fitted curve in the direction sought with a large enough effect; inconclusive means small, poorly fitted or top-dose-only effect, or another doubt; inactive means no such curve, though single readings can be large; an effect the other way counts as inactive or inconclusive.

SMILES	IL1B secr inh	HT1080 IDH1KD tx	TDP1 cell CPT	DT40 TDP1 no CPT	ALOX12 inh	HT1080-NT tox
CC(=O)Nc1ccc(S(=O)(=O)N2CCN(c3cc(C(F)(F)F)ccn3)CC2)cc1	-	-	18.4µM	16.4µM	-	-
Cc1ccc(S(=O)(=O)Cc2ccc(C(=O)N3CCN(c4cccc(C)c4C)CC3)o2)cc1	-	3.66µM	1.84µM	2.59µM	-	?
CCOC(=O)C(C(=O)OCC)N(C#N)c1nc(C)cc(C)n1	-	-[9.24 µM]	-	-	-	-
C[C@@H](NC(=O)c1nc[nH]c1C(=O)N[C@@H](CCCCNC(=O)OC(C)(C)C)C(=O)OC(C)(C)C)c1ccccc1	-	?	?	-	-	-
Cc1ccc(-c2ccnc3nc(-n4cccc4)nn23)o1	-	?	15µM	21µM	-	-
CC1(C(=O)NCCc2ccccc2)Cc2c(-c3cccc(C(F)(F)F)c3)ccnc2O1 (centres undefined)	-	?	?	?	-	?
COc1ccc(C2NS(=O)(=O)N=C2N)cc1 (centres undefined)	-	-	?	23µM	-	-
O=C1CN(C(=O)CCC(=O)N2CCC(CCOc3ccccc3F)C2)c2ccccc2N1 (centres undefined)	.	.	.	.	-	.
COc1ccc(CN(C(=O)CSc2nnc(-c3ccccc3F)o2)c2ccc(F)cc2)cc1	-	-	18µM	13µM	.	-
COc1ccc(CNC(=O)COc2cc3c(c4oc(=O)cc(C)c24)CCC(C)(C)O3)c(OC)c1	.	.	.	.	-	.
Cc1cccc(C)c1NC(=O)C1(C)CSCC(=O)N1Cc1cccc(C(F)(F)F)c1 (centres undefined)	-	-	?	26µM	-	-
CCN(CC)S(=O)(=O)c1ccc2c(c1)N(CC(=O)N1CCN(c3ccccc3F)CC1)C(=O)CO2	.	.	.	.	-	.
C[C@@H](NC(=O)c1ncn2c1c(=O)[nH]c1cccnc12)c1ccccc1	-	-	-	-	-	-
O=C1C(=Cc2ccc(Cl)cc2)Cc2ccccc21	-	-	-	-	-	-
CCN(CC)S(=O)(=O)c1ccc(C)c(NC(=S)N2CCN(Cc3ccc4c(c3)OCO4)CC2)c1	-	21µM	21µM	21µM	-	?
Cc1ccc(S(=O)(=O)Oc2ccc(/C=N/NC(=O)c3nn(C)cc3Cl)cc2)cc1	-	-	-	-	-	-
COc1ccc2[nH]c(=O)c(CN(C(C)=O)C3CCCCC3)cc2c1	-	-	-	?	-	-
CC(=O)Nc1ccc([N+](=O)[O-])cn1	-	-	-	-	-	-
O=C(Cc1ccc(Cl)cc1)N/N=C1\CCCc2ccccc21	-	-	?	23µM	-	-
COc1ccc(CN2C(=O)[C@@H]3C[C@@H](O)CN3C3(CN(Cc4cnc[nH]4)C3)C2=O)cc1	.	.	.	.	-	.
CC(=O)c1ccc(NC(=O)CCc2ncc(-c3ccccc3Cl)o2)cc1	.	.	.	.	-	.
CCCCC[C@H]1CN(CCCC)C(=O)[C@@H]1CC(=O)NCc1ccc(OC)cc1	-	-	?	?	-	-
Nc1ncnc2c(C3OC(CO)C(O)C3O)scc12 (centres undefined)	-116	0.037µM	0.012µM	0.016µM	-	0.26µM
CCCC(=O)Nc1ccc2nc(SCC(=O)N3CCOCC3)sc2c1	.	.	?	?	-	.
CCOc1ccc(CCNC(=O)c2cc3c(=O)n(C)c4ccccc4c3n2C)cc1OCC	.	.	23.1µM	11.6µM	-	.
SMILES	IL1B secr inh	HT1080 IDH1KD tx	TDP1 cell CPT	DT40 TDP1 no CPT	ALOX12 inh	HT1080-NT tox
N#CC1=C(SCC(=O)c2ccc(Cl)cc2)NC2=C(C(=O)CCC2)C1c1ccco1 (centres undefined)	-88.1	18.4µM	5.17µM	5.8µM	-	18.4µM
C=CCNC(=O)[C@@H]1Cc2cn(Cc3nccn3C)c3cccc(c23)[C@H](CC(C)C)N1	.	.	.	.	-	.
CCN1CCN(Cc2ccc(NC(=O)c3ccc(C)c(NC(=O)c4c[nH]c5cc(C(F)(F)F)ccc5c4=O)c3)cc2C(F)(F)F)CC1	-105	3.3µM	4.6µM	4.1µM	?	3.3µM
COCCCn1c(C)cc(C(=O)COC(=O)Cc2nn(C)c(=O)c3ccccc23)c1C	.	.	.	.	-	.
CCCCc1ccc(NC(=S)NCc2cccc(OC)c2)cc1	-79.3	-	?	?	?	-
CC(CN1CCOCC1)OC(=O)c1ccccc1Br (centres undefined)	-	-	-	-	?	-
CCCn1c(N)[n+](CC(=O)c2ccco2)c2ccccc21	-58.6	-	-	-	-	-
CCOc1cccc(C(=O)Nc2cc(C)c(O)c(-c3nc4ncccc4o3)c2)c1	.	.	-	-	-	.
Cc1cc(C(=O)OCC(=O)NC(=O)C2CCCCC2)ccc1[N+](=O)[O-]	.	.	-	-	.	.
CCN1C(=O)[C@H]2[C@@H](c3ccc(-c4ccccc4)cc3)N[C@@](Cc3ccccc3)(C(=O)OC)[C@H]2C1=O	-53	-	?	18µM	-	-
O=C(Nc1ccc(Cl)c(Cl)c1)Nc1nnc(-c2ccncc2)s1	-	?	3.3µM	3.7µM	-	?
Brc1ccc2ncnc(NCc3ccccc3)c2c1	?	-[9.24 µM]	7.31µM	8.2µM	-	?
Cc1cc(O)ccc1-c1ccc2nncn2c1	-	-	16µM	-	-	-
N#Cc1cccc(OCc2nc3c(n2Cc2ccccc2)C(=O)N(Cc2ccccc2F)CCN3)c1	.	.	.	.	-	.
COc1ccc(CN(C)CC(=O)Nc2ccccc2C(F)(F)F)c(OC)c1	-	-	-	-	-	-
Cc1cccc(N/C=C/c2onc(C)c2[N+](=O)[O-])c1	-	-	?	9.2µM	-	-
Cc1c(-c2ccccc2)c(=O)oc2ccc(OS(C)(=O)=O)cc12	.	.	.	.	-	.
COc1ccc(Nc2cnc3ccc(-c4cccc(CO)c4)nn23)cn1	.	.	.	.	-	.
CC(=O)c1c(C)oc2ccc(N(C(C)=O)S(=O)(=O)c3ccc(Br)cc3)cc12	-	-	?	?	-	-
O=C(CCCc1nc2ccccc2s1)Nc1nccs1	-	-	-	-	-	-
CO[C@H]1C(=O)N(C(C)C)[C@H]1C1CCN(Cc2cccc(C#N)c2)CC1	.	.	.	.	-	.
CC(C)CN(C(=O)CSc1ccc2ccccc2n1)C1CCS(=O)(=O)C1 (centres undefined)	.	.	.	.	-	.
COc1cccc(-c2csc(NC3OC(=O)c4c3ccc(OC)c4OC)n2)c1 (centres undefined)	-92.7	?	?	?	?	?
O=C(Nc1ccc(N2CCN(C(=O)c3ccc(Cl)cc3)CC2)cc1)c1cccnc1	?	-	?	?	-	-
S=C(NCc1ccccc1)NCc1cccc(CNC(=S)NCc2ccccc2)c1	-	-	?	?	32µM	-
C=CCC1(CO)CCCN(C(=O)c2cccc(N3CCNC3=O)c2)C1 (centres undefined)	.	.	.	.	-	.
COc1c(C(=O)/C=C/c2ccccc2)ccc2c1C=CC(C)(C)O2	.	.	.	.	-	.
CC1COCC(C)N1C1=C(Cl)C(=O)c2ccccc2C1=O (centres undefined)	?	18µM	0.65µM	1.5µM	?	-
